From PubChem BioAssay AID1259339 (Broad Institute, 2017)
A number with no mark means an inactive call. Calls of active or inactive are those of the source.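 Rule for the calls: active = fitted AC50 no higher than ten times the top tested dose (cut at about 90 µM in these data); inconclusive = flat curve with 30 to 70% signal loss, or bad fit; inactive = AC50 beyond ten times the top dose.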

assay: AlphaLISA signal interference compounds, dose response, artefact control, biochemical, TruHit kit (AID 1259339); conditions: TruHit alphaLISA kit signal interference counterscreen; series mostly up to 80 µM

SMILES	AC50
O=C(Nc1ccc(OCC(=O)N2CCOCC2)cc1)c1cncc(Br)c1	inactive
C[C@H](CO)N1C[C@H](C)[C@@H](CN(C)CC2CCCCC2)OCCCC[C@H](C)Oc2ccc(NS(=O)(=O)c3ccc(F)cc3)cc2C1=O	inactive
CCc1ccc(Nc2nc(C(=O)NCc3ccc(N(C)C)cc3)nc3ccccc23)cc1	inactive
c1ccc(-c2nc(-c3ccco3)n3ccccc23)cc1	27.2 µM (active)
COc1ccc(S(=O)(=O)c2ccccc2)cc1NS(=O)(=O)c1cccc(C(=O)O)c1	inactive
NC(=O)C1(N2CCCCC2)CCN(c2ncc(NC(=O)c3cccc(Cl)c3)cc2C(=O)O)CC1	> 160 µM
O=C(Nc1nc(-c2ccco2)c(-c2ccco2)s1)c1ccc(F)cc1F	4.41 µM (active)
O=C(NC1CC1)c1cc(-c2ccco2)nc2ccccc12	inactive
O=S(=O)(c1ccc2nc(-c3ccco3)c(-c3ccco3)nc2c1)N1CCOCC1	26.8 µM (active)
CCc1nccn1CCC(=O)N1C[C@H](CO)C[C@H](CN2CCCC2)C1	inactive
Cn1ncc2c(NNC(=O)c3cc(O)cc(O)c3)ncnc21	inactive
NC(=O)C1(N2CCCCC2)CCN(c2ncc(NC(=O)c3ccccc3F)cc2C(=O)O)CC1	inactive
COc1c(C(=O)O)csc1Br	0.373 µM (active)
O=C(Cc1ccc(S(=O)(=O)N2CCOCC2)s1)Nc1nc2c(s1)CCCC2	29.2 µM (active)
O=C(COC(=O)CCC(=O)c1cccs1)NCc1ccco1	inactive
COCC(=O)N1CCCC2(CCN(CCN3CCCC3)C2=O)C1 (stereo unspecified)	inactive
NC(=O)c1ccc(CN2C(=O)C3(CCNCC3)Nc3ccccc32)cc1	inactive
Cc1ccc(C(=O)Nc2cnc(N3CCC(C(N)=O)(N4CCCCC4)CC3)c(C(=O)O)c2)cc1	inactive

SMILES	AC50
Cc1nc(C)c(C(=O)Nc2ncc([N+](=O)[O-])s2)o1	40.7 µM (active)
O=C(Nc1nc(-c2ccco2)c(-c2ccco2)s1)C1CCC1	4.55 µM (active)
NC(=O)C1(N2CCCCC2)CCN(c2ccc(NC(=O)c3cccc(Cl)c3)cc2C(=O)O)CC1	inactive
CCCc1cc(C(=O)N2CC[C@H]3CNC[C@H]32)n(C)n1	inactive
O=C(COc1cccnc1[N+](=O)[O-])c1ccc(Cl)s1	23.2 µM (active)
O=C(Nc1ccc2oc(-c3ccncc3)nc2c1)c1ccc2c(c1)OCO2	inactive
CCOc1ccccc1NC(=O)N1CCCC(c2nccn2CCOC)C1 (stereo unspecified)	inactive
O=C(Nc1nccs1)c1cc(-c2ccccn2)nc2c(Cl)cccc12	2.07 µM (active)
COCCC(=O)N1CCCC2(CCN(CCN3CCCC3)C2=O)C1 (stereo unspecified)	inactive
O=C(NCc1ccco1)c1c2c(nc3ccccc13)CCC2	82.4 µM (active)
NC(=O)C1(N2CCCCC2)CCN(c2ccc(NC(=O)c3ccccc3F)cc2C(=O)O)CC1	inactive
CC1CCN(c2nc(-c3ccco3)c3c(c2C#N)CC(C)(C)OC3)CC1	33.5 µM (active)
C(=C\c1ccco1)/c1nc2ccccc2[nH]1	22.5 µM (active)
C=CC(=O)N1CCCC2(CCN(CCN3CCCC3)C2=O)C1 (stereo unspecified)	inactive
O=C(O)C1Oc2cc3ccccc3cc2O1	30.2 µM (active)
Cc1ccccc1C(=O)Nc1cnc(N2CCC(C(N)=O)(N3CCCCC3)CC2)c(C(=O)O)c1	inactive
COc1ccc(-n2c(C)c3c(OC)cccc(=O)c3c2C)cc1	22.1 µM (active)
COc1ccc(-c2nnc(-c3nc(Nc4ccc(NC(C)=O)cc4)c4ccccc4n3)o2)cc1	> 160 µM
